Assay outcomes (PubChem BioAssay)
JMJD2A Tudor inh: qHTS Assay for Inhibitors of JMJD2A-Tudor Domain; AlphaScreen JMJD2A-Tudor / H3K4me3 peptide binding; Potency, µM (top dose mostly 114 µM), hits mostly inhibitors; 4.4% of 390,000 active; AID 504339, 2011; note: nearly all actives have a fitted effect of over 50% in size
Target sequence (O75164 whole entry, looked up, the tested form may be a part): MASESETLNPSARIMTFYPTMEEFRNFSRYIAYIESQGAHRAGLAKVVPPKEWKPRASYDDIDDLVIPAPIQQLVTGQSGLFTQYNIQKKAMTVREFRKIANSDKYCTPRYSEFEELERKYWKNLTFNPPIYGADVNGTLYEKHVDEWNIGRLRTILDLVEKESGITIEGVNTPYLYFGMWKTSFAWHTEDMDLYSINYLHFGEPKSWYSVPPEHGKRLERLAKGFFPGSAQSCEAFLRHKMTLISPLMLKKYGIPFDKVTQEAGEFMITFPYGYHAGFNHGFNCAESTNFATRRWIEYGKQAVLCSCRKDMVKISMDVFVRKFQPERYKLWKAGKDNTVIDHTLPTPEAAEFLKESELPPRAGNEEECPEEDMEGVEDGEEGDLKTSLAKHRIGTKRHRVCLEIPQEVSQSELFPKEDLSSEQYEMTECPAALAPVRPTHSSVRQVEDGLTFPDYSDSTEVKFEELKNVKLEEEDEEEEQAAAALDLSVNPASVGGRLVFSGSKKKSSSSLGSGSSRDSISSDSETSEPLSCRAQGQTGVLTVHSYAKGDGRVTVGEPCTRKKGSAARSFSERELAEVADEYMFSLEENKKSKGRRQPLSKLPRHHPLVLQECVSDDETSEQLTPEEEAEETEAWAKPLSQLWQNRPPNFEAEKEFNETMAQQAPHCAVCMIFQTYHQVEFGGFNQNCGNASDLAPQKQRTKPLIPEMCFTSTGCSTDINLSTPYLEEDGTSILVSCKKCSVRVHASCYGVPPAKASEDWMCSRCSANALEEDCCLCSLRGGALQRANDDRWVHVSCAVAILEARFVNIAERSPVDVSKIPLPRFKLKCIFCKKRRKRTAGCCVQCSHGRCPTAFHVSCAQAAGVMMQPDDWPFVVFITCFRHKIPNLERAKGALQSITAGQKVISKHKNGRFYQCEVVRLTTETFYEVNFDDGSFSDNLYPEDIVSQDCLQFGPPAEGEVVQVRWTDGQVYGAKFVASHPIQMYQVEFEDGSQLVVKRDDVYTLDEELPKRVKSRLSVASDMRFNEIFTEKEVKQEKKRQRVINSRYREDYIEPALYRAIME
G9a inh: qHTS Assay for Inhibitors of Histone Lysine Methyltransferase G9a | 8.8% of 350,000 active | G9a H3K9 monomethylation, AlphaScreen, 2 h | Potency, µM (highest dose often 102 µM), most hits filed as inhibitors; note: nearly all actives have a fitted effect of over 75% in size
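Signal arises when biotinylated H3K9 peptide, once monomethylated, bridges streptavidin donor and antibody-captured acceptor beads. Enzyme at 20 nM was preincubated 15 min with test compounds; peptide 500 nM and SAM 20 uM then reacted for 2 h.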
PLK1 PBD inh: qHTS for Inhibitors of PLK1-PDB (polo-like kinase 1 - polo-box domain): Primary Screen; Plk1 PBD binding of FITC phosphopeptide, fluorescence polarization; Potency, µM, hits mostly inhibitors; 2.8% of 360,000 active; AID 720504, 2013; note: series mostly up to about 57 µM; nearly all actives have a fitted effect of over 65% in size
HP1b binding inh: HTS for Inhibitors of HP1-beta Chromodomain Interactions with Methylated Histone Tails; Potency, µM (top dose mostly 114 µM), actives largely listed as inhibitors; AID 540317, 2011; Chromobox protein homolog 1 (Homo sapiens), P83916; 0.56% of 390,000 active; AlphaScreen HP1-beta / biotin-H3K9me3 peptide binding; note: nearly all actives have a fitted effect of over 70% in size
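Compound inhibition of the preformed complex between 50 nM HP1-beta and 50 nM biotinylated H3K9me3 peptide was read by AlphaScreen. Buffer was PBS pH 7.4 with 0.01% Tween-20. Incubations ran 30 min at room temperature, with 10 ug/mL donor/acceptor beads.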
Sfp PPTase inh: qHTS Assay for Inhibitors of Bacillus subtilis Sfp phosphopantetheinyl transferase (PPTase). Biochemical Sfp PPTase activity, qHTS. AID 1490, 2009. 3.5% of 310,000 active. Potency, µM, most hits filed as inhibitors;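 note: the enzyme is Sfp with the accession as filed and its product quenches rhodamine fluorescence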
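Step 1, compound plus 15 nM Sfp-PPTase, 15 min, room temperature. Step 2, add rhodamine-CoA (5 uM) and BHQ-2-YbbR (12.5 uM). Step 3, read 525/598 nm fluorescence at 0 and 30 min.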
BAZ2B inh: qHTS Assay for Inhibitors of BAZ2B; Bromodomain adjacent to zinc finger domain protein 2B (Homo sapiens), Q9UIF8; AlphaScreen BAZ2B-H3K14Ac peptide displacement; Potency, µM (highest dose often 114 µM), usual class: inhibitors; 4.4% of 360,000 active; AID 504333, 2011; note: nearly all actives have a fitted effect of over 60% in size
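AlphaScreen displacement: compounds (up to 110uM) incubated 30 min at room temperature with a preformed 50 nM BAZ2B/50 nM biotinylated H3K14Ac peptide complex in PBS pH 7.4 with Tween-20. Donor and acceptor beads at 10 ug/mL final added, 20 min light-protected before reading.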
Numbers stand for hits; [ ] = another dose, or the depositor's remark. This is a sample that favours compounds with a hit; in the whole collection about 12% have one here. Calls come from the whole dose curve; as a rule, active = well fitted curve in the direction sought with a large enough effect; inconclusive = small, poorly fitted or top-dose-only effect, or another doubt; inactive = no such curve, though single readings can be large; an effect the other way counts as inactive or inconclusive.

For CCCCN(C(=O)C1CC(=O)N(c2ccc(C)cc2)C1)c1c(N)n(CCC)c(=O)[nH]c1=O (centres undefined) the results were JMJD2A Tudor inh inactive, G9a inh 45µM, PLK1 PBD inh inactive, HP1b binding inh inactive and BAZ2B inh inactive.
For CCC(CO)Oc1cc(NC(=O)c2ccc(F)cc2)c2ncn(C(C)C)c2c1 (centres undefined) the results were JMJD2A Tudor inh 50.1µM, G9a inh inactive[0.501 µM], PLK1 PBD inh inconclusive, HP1b binding inh inactive and BAZ2B inh inactive.
`O=C(COc1ccc2ccccc2c1)NCCNC(=O)COc1ccc2ccccc2c1` gave JMJD2A Tudor inh inactive, G9a inh inconclusive, PLK1 PBD inh inactive, HP1b binding inh inactive, Sfp PPTase inh inactive and BAZ2B inh inconclusive.
CCCCCCCCN1C(=O)[C@H](CC(=O)NCC23CC4CC(CC(C4)C2)C3)C[C@@]2(C(=O)OCC)CCC=C12 was read as PLK1 PBD inh inactive.
COc1ccc(NC(=O)N2CC3(CCN(C(=O)c4ccncc4)CC3)C2)cc1 was read as G9a inh inactive[12.7 µM] and Sfp PPTase inh inactive.
CC(C)C[C@@H](CC(=O)N[C@@H](CCCN)CC(=O)N[C@@H]1CCCC[C@H]1C(=O)N[C@H](CC(=O)N[C@@H](CCC(=O)O)CC(=O)O)Cc1ccccc1)NC(=O)[C@@H]1CNCC[C@H]1N was read as Sfp PPTase inh inactive.
Cc1nc2cc3nc(C)sc3cc2s1 was read as JMJD2A Tudor inh inactive, G9a inh 7.08µM, PLK1 PBD inh 29.9µM, HP1b binding inh inconclusive, Sfp PPTase inh 39.8µM and BAZ2B inh inactive.
For CCOC(=O)c1sc(N)c(C(=O)Nc2ccccc2OC)c1C the results were JMJD2A Tudor inh 56µM, G9a inh 2.8µM, PLK1 PBD inh 4.7µM, HP1b binding inh 5.6µM, Sfp PPTase inh 14µM and BAZ2B inh inconclusive.
COc1cccc(N=c2oc3ccccc3cc2-c2nc3ccccc3[nH]2)c1 was read as JMJD2A Tudor inh 31.6µM, G9a inh inactive[12.7 µM], PLK1 PBD inh inactive, HP1b binding inh inactive, Sfp PPTase inh inactive and BAZ2B inh inactive.
Screening COc1ccc(OC)c(NC(=O)CCN2CCN(c3ccccc3F)CC2)c1 returned JMJD2A Tudor inh inactive, G9a inh inconclusive, PLK1 PBD inh inactive, HP1b binding inh inactive, Sfp PPTase inh inconclusive and BAZ2B inh inconclusive.
`CCN(c1ccccc1)S(=O)(=O)c1ccc(C(=O)N(CCN(C)C)c2nc3c(F)cc(F)cc3s2)cc1` gave G9a inh 44.7µM, Sfp PPTase inh inactive and BAZ2B inh inactive.
`O=[N+]([O-])c1ccc(-c2nc(-c3ccc(F)cc3)c(-c3ccncc3)[nH]2)cc1` gave G9a inh 35µM and Sfp PPTase inh inactive.
Screening CN(c1ccccc1)c1ccc(/C=N/N2CCOCC2)cc1 returned JMJD2A Tudor inh 45µM, G9a inh inconclusive, PLK1 PBD inh inactive, HP1b binding inh 50µM, Sfp PPTase inh inactive and BAZ2B inh 50µM.
Screening Cc1cc(-c2ccc(C)c(S(=O)(=O)Nc3cc(C)on3)c2)on1 returned JMJD2A Tudor inh inactive, G9a inh inactive, PLK1 PBD inh inactive, HP1b binding inh inactive, Sfp PPTase inh inactive and BAZ2B inh inactive.
For CN(Cc1cccc(F)c1)CC(O)COCc1ccccc1Cl (centres undefined) the results were JMJD2A Tudor inh 22.4µM, G9a inh 56.2µM, PLK1 PBD inh inactive, HP1b binding inh inconclusive and Sfp PPTase inh inactive.
For Cc1ccc(S(=O)(=O)c2nc(-c3ccc(F)cc3)oc2N2CCN(c3ccccc3)CC2)cc1 the results were JMJD2A Tudor inh inconclusive, G9a inh inconclusive, HP1b binding inh inactive and BAZ2B inh inconclusive.
COc1ccccc1-c1nccc(NCc2cccs2)n1 was read as G9a inh inactive[0.501 µM] and Sfp PPTase inh 79.4µM.
For O=C(NCc1cccc(Cl)c1)c1ccc2nc(N3CCOCC3)sc2c1 the results were JMJD2A Tudor inh inactive, PLK1 PBD inh 27µM, HP1b binding inh inactive, Sfp PPTase inh inactive and BAZ2B inh inactive.
For Cc1noc(C)c1C(=O)N1CCC2(CCCN(Cc3ccc(C#N)cc3)C2)CC1 the results were G9a inh inactive[12.7 µM] and Sfp PPTase inh inactive.
COc1ccc(Br)cc1CN(C)CC(=O)Nc1cccc(S(=O)(=O)N2CCCC2)c1 was read as JMJD2A Tudor inh 25µM, PLK1 PBD inh inactive and HP1b binding inh inconclusive.
Screening CCCCCCCn1c2c(c(=N)c3c1CCC3)CCCC2 returned JMJD2A Tudor inh inactive, G9a inh 45µM, PLK1 PBD inh inactive, HP1b binding inh inactive, Sfp PPTase inh inactive and BAZ2B inh inconclusive.
For CN=C1SC(CC(=O)Nc2c(C)cccc2C)C(=O)N1/N=C/c1cccs1 (centres undefined) the results were JMJD2A Tudor inh inactive, G9a inh inactive, PLK1 PBD inh inactive, HP1b binding inh inactive, Sfp PPTase inh inactive and BAZ2B inh inactive.
`COc1ccc(C(C(=O)NC2CCCC2)N(CC2CCCO2)C(=O)Cc2cccs2)cc1OC` (centres undefined) gave JMJD2A Tudor inh inactive, G9a inh inactive, PLK1 PBD inh inactive, HP1b binding inh inactive, Sfp PPTase inh inactive and BAZ2B inh inactive.
For O=C1C(c2ccc(F)cc2)N(CCc2ccc(Cl)cc2)C(=O)CN1C1CCCCCC1 (centres undefined) the results were JMJD2A Tudor inh inactive, G9a inh inconclusive, HP1b binding inh inactive and BAZ2B inh inactive.
For N#C/C(=C/c1ccc(F)cc1)S(=O)(=O)c1ccccc1 the results were JMJD2A Tudor inh inactive, PLK1 PBD inh inconclusive, HP1b binding inh inactive, Sfp PPTase inh inactive and BAZ2B inh inactive.
Screening COc1ccc(CNC(=O)Nc2nc(C(N)Cc3ccc(Cl)cc3)cs2)cc1 (centres undefined) returned PLK1 PBD inh inactive.
`COc1cc(C(=O)NCCNC(=O)c2ccco2)cc(OC)c1OC` gave JMJD2A Tudor inh inconclusive, PLK1 PBD inh 27µM and HP1b binding inh inconclusive.
CC1=C(CC(=O)O)c2cc(F)ccc2/C1=C/c1ccc(S(C)=O)cc1 (centres undefined) was read as JMJD2A Tudor inh inactive, G9a inh 50.1µM, PLK1 PBD inh inactive, HP1b binding inh inactive, Sfp PPTase inh inactive and BAZ2B inh inactive.
